These results are taken from paper PMC12864922, “TDP-43 directly inhibits mRNA accumulation in neurites through modulation of mRNA stability”.

To fix the notation:
B1: ENSMUSG00000090935.713|Synj2bp (ssRNA)
RNA: GGGAGUUCUACAGUCCGACGAUCGCUUCGAUAUCCGCAUGCUAAAGUCCAGAGCUCUGCUCUCUGAGCAUCUGCCCCAGAUACAGAGGCAGAGUAUGAAGUGGAACAUUGUUUUAUUCCUAGGUGCUCAGGACAGACUGAUCAACCUCCAGUAACAUAUGUGGUUAGUAAGUGCUUCAGCUUGUGUAGCCAUUAAUAACCAAGUCAUAGGAUUGUGAAUCUAAAAUACUCCUGGGUAAAAUUUGUAUUAGAAUGGAAAAAAAAAUGAGGGUCAGAAAGGUGAGCUAACUUCAAGUUAGAUACUCUCUUGCGGUCGCACUAGUGUGGAAUUCUCGGGUGUCAAGG
B2: ENSMUSG00000031028.412|Tub (ssRNA)
RNA: GGGAGUUCUACAGUCCGACGAUCGCUUCGAUAUCCGCAUGCUACCUCAUCCCCUCUUCUUUUUGGUCCUUGGCUGGGUAGCAAAUUGGUGAGAAGAGCAGCCUAGUCUGUAAGAGUGCAGGGCAGCUGGAACCUUAGGCAGCUCCUCUGUAUGCUACCGGCUCCACACCCUAACACUCUCCACCCUCUGCUCCAAACCAGUUCUUCUGCAGAGUGGUGAUGUUAGCUUCCCCAGCUCCUCUCCAAGUCUAGCUUUUUCUGUCCUUCUGGCUCCAAGGUGCUCUGUGUCUGUGUGUGUGUGUCUCUCUUGCGGUCGCACUAGUGUGGAAUUCUCGGGUGUCAAGG
B3: ENSMUSG00000031028.410|Tub (ssRNA)
RNA: GGGAGUUCUACAGUCCGACGAUCGCUUCGAUAUCCGCAUGCUAAGAUCCCUUACCCCUCAUCCCCUCUUCUUUUUGGUCCUUGGCUGGGUAGCAAAUUGGUGAGAAGAGCAGCCUAGUCUGUAAGAGUGCAGGGCAGCUGGAACCUUAGGCAGCUCCUCUGUAUGCUACCGGCUCCACACCCUAACACUCUCCACCCUCUGCUCCAAACCAGUUCUUCUGCAGAGUGGUGAUGUUAGCUUCCCCAGCUCCUCUCCAAGUCUAGCUUUUUCUGUCCUUCUGGCUCCAAGGUGCUCUGUGUCUGUCUCUUGCGGUCGCACUAGUGUGGAAUUCUCGGGUGUCAAGG
B4: ENSMUSG00000031028.411|Tub (ssRNA)
RNA: GGGAGUUCUACAGUCCGACGAUCGCUUCGAUAUCCGCAUGCUACUUACCCCUCAUCCCCUCUUCUUUUUGGUCCUUGGCUGGGUAGCAAAUUGGUGAGAAGAGCAGCCUAGUCUGUAAGAGUGCAGGGCAGCUGGAACCUUAGGCAGCUCCUCUGUAUGCUACCGGCUCCACACCCUAACACUCUCCACCCUCUGCUCCAAACCAGUUCUUCUGCAGAGUGGUGAUGUUAGCUUCCCCAGCUCCUCUCCAAGUCUAGCUUUUUCUGUCCUUCUGGCUCCAAGGUGCUCUGUGUCUGUGUGUGUCUCUUGCGGUCGCACUAGUGUGGAAUUCUCGGGUGUCAAGG
B5: ENSMUSG00000031028.415|Tub (ssRNA)
RNA: GGGAGUUCUACAGUCCGACGAUCGCUUCGAUAUCCGCAUGCUAUUGGUCCUUGGCUGGGUAGCAAAUUGGUGAGAAGAGCAGCCUAGUCUGUAAGAGUGCAGGGCAGCUGGAACCUUAGGCAGCUCCUCUGUAUGCUACCGGCUCCACACCCUAACACUCUCCACCCUCUGCUCCAAACCAGUUCUUCUGCAGAGUGGUGAUGUUAGCUUCCCCAGCUCCUCUCCAAGUCUAGCUUUUUCUGUCCUUCUGGCUCCAAGGUGCUCUGUGUCUGUGUGUGUGUGUCUGUCUGUGUGUGUGUGUGUCUCUUGCGGUCGCACUAGUGUGGAAUUCUCGGGUGUCAAGG
B6: ENSMUSG00000031028.413|Tub (ssRNA)
RNA: GGGAGUUCUACAGUCCGACGAUCGCUUCGAUAUCCGCAUGCUACCCCUCUUCUUUUUGGUCCUUGGCUGGGUAGCAAAUUGGUGAGAAGAGCAGCCUAGUCUGUAAGAGUGCAGGGCAGCUGGAACCUUAGGCAGCUCCUCUGUAUGCUACCGGCUCCACACCCUAACACUCUCCACCCUCUGCUCCAAACCAGUUCUUCUGCAGAGUGGUGAUGUUAGCUUCCCCAGCUCCUCUCCAAGUCUAGCUUUUUCUGUCCUUCUGGCUCCAAGGUGCUCUGUGUCUGUGUGUGUGUGUCUGUCUGUCUCUUGCGGUCGCACUAGUGUGGAAUUCUCGGGUGUCAAGG
B7: ENSMUSG00000031028.414|Tub (ssRNA)
RNA: GGGAGUUCUACAGUCCGACGAUCGCUUCGAUAUCCGCAUGCUAUUCUUUUUGGUCCUUGGCUGGGUAGCAAAUUGGUGAGAAGAGCAGCCUAGUCUGUAAGAGUGCAGGGCAGCUGGAACCUUAGGCAGCUCCUCUGUAUGCUACCGGCUCCACACCCUAACACUCUCCACCCUCUGCUCCAAACCAGUUCUUCUGCAGAGUGGUGAUGUUAGCUUCCCCAGCUCCUCUCCAAGUCUAGCUUUUUCUGUCCUUCUGGCUCCAAGGUGCUCUGUGUCUGUGUGUGUGUGUCUGUCUGUGUGUGUCUCUUGCGGUCGCACUAGUGUGGAAUUCUCGGGUGUCAAGG
B8: ENSMUSG00000043670.304|Diras1 (ssRNA)
RNA: GGGAGUUCUACAGUCCGACGAUCGCUUCGAUAUCCGCAUGCUAGUCACAAAGAGACAGAGAAGCAGAAAGAAGGCUGAAGCCAGAUGACCAAGUAGGCCGGACCCCACUGUGUUCCCUUCUGUGUGCCAGGCACAGGGAGAGCCACAGCCUGAAGCCUGAGUCUGAGCAUAGCUGAGCCCUGACCUCUAGCCAGCCCAGGGCCCCCACAGCUGCCACCUGCUCCCAAGCCCCGGGAGUGGCUCCUGGCUGGACAGGGGGUCACAGCCCUUUCUCAGGGACACACCCUGAUAGCACAAUCUCUGCUCUUGCGGUCGCACUAGUGUGGAAUUCUCGGGUGUCAAGG
B9: ENSMUSG00000029636.41|Wasf3|31:35;229:235 (ssRNA)
RNA: GGGAGUUCUACAGUCCGACGAUCGCUUCGAUAUCCGCAUGCUACACAUCCUUCUGGAUUUGUUGAGUAUUUACACACAAAUACUUAAGUGCCACAGAACACAGCACACCGUGCUGCACACCAGGAAACUCGCAGUAUUAGUGCAUCACCCUGGAACAGCAUCUUGCUUCCCUCUCAGCCGUGAGAGUCCCCUCUCCUGUCCAUCCUGAUUUGGUGGGCUUGCCACGUAUCUGCGCAGCUGCCCCACGUCAGCUCUCUGCAAGAUCACUGGCACACACACUCAGUGAUGUCUUCCAACCAGUGGCUCUUGCGGUCGCACUAGUGUGGAAUUCUCGGGUGUCAAGG

Whole data set: some 9,900 sequences, median “r (bound/input frequency ratio)” near 0.7, cut for the highest 2% near 6.5. The sample holds the highest values, similar sequences and a random draw of the others, so the mix is not that of the screen.

TDP-43, sequence (Q13148 whole entry): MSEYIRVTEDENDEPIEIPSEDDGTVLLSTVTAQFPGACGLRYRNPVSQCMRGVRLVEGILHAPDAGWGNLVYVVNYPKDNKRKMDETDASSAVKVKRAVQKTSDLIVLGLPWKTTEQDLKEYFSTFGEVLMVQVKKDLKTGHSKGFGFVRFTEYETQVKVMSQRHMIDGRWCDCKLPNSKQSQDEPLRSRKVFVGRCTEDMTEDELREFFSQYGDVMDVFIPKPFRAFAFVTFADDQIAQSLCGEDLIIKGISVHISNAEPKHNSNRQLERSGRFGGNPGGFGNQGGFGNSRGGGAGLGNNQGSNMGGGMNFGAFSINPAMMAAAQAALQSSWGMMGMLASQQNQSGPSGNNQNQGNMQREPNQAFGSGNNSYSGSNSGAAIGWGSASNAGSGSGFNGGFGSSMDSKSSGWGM

The assay deals with TDP-43 (Homo sapiens, UniProt Q13148 1-414). In words: RNA Bind-n-Seq with designed 260-mer pool; 25 mM Tris-HCl, 150 mM KCl, 3 mM MgCl2, BSA (printed 500 mg/mL), 20 units/mL SUPERase IN; pH not stated; 500 nM RNA pool, 1 h, 4 C; TDP-43 5, 50, 500 nM; high values mean tight binding. The note with it: protein: recombinant; tags: SBP (GST cleaved off with PreScission; pGEX-GST-SBP). The gist of the method:
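Recombinant SBP-tagged TDP-43 at 5, 50 or 500 nM was captured on streptavidin beads, then incubated 1 h at 4 °C with 500 nM of an in vitro-transcribed 260-nt 3′ UTR oligo pool in 25 mM Tris-HCl, 150 mM KCl, 3 mM MgCl2, BSA and SUPERase IN. Bound RNA was washed, eluted with biotin, reverse transcribed, PCR-amplified and sequenced. Binding is R, each oligo's mapped-read-normalized abundance in the bound sample divided by its abundance in input. Duplicates used two independent protein batches.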
Turning to B1, the binding signal was 1.85 R (bound/input frequency ratio).
In the case of B2, the binding signal was 2.36 R (bound/input frequency ratio).
B3: the binding signal is 1.11 R (bound/input frequency ratio).
To B4 belongs 1.34 R (bound/input frequency ratio).
With B5, the binding signal is 6.65 R (bound/input frequency ratio).
To B6 belongs 3.56 R (bound/input frequency ratio); to B7, 6.55 R (bound/input frequency ratio).
The result for B8 reads 0.472 R (bound/input frequency ratio); that for B9, 0.406 R (bound/input frequency ratio).
